# In all, about 66,000 compounds went through this assay and about 960 (1.5%) showed an effect of 50% or more. What follows is part of a selection rich in strong results, with near analogues and random picks from the rest.
# Tested on: Trypanosoma brucei
# Experiment: Trypanosoma brucei 72 hour study
# Assay type: functional, organism-based
# Set-up: scale not given: in the data most compounds retested in dose-response had high values
smiles,measurement,setting,value
CO[C@@H]1CN(c2ccccc2)S(=O)(=O)[C@@]12CCN(C(=O)N(C)C)C2,Percent Effect,"30.3 µM, […]",5.082%
O=C1C[C@H]2CC[C@@H](CN1)N2C(=O)CCc1ccsc1,Percent Effect,"30.3 µM, […]",5.085%
CCc1n[nH]c(C2CN(C(=O)c3ncoc3C(C)C)CCO2)n1 (configuration not stated),Percent Effect,"30.3 µM, […]",10.22%
COCCN(CC1CC1)c1nc(CCN)nc2ccccc12,Percent Effect,"30 µM, 30.03 µM",27.63%
CCN(CCN(C)C)c1nc(CCN)nc2sc(C)c(C)c12,Percent Effect,"30 µM, 30.03 µM",-19.52%
COCCN(CC1CC1)c1nc(CCN)nc2sc(C)c(C)c12,Percent Effect,"30 µM, 30.03 µM",105.1%
Cc1sc2nc(CCN)nc(N(CCN(C)C)CC3CCCO3)c2c1C (configuration not stated),Percent Effect,"30 µM, 30.03 µM",33.05%
Cc1sc2nc(CCN)nc(N(C)CCCC3CCCO3)c2c1C (configuration not stated),Percent Effect,"30 µM, 30.03 µM",73.15%
COCCN(Cc1cccs1)c1nc(CCN)nc2ccccc12,Percent Effect,"30 µM, 30.03 µM",3.665%
O=C(O)C(F)(F)F.O=C1CCC2(CCN(Cc3nccs3)CC2)N1Cc1ccccc1,Percent Effect,"30 µM, 30.03 µM",-8.129%
O=C(O)C(F)(F)F.O=C1CC[C@H]2[C@H](CCN2C(=O)C2CCOC2)N1Cc1ccncc1 (some centres not stated),Percent Effect,"30 µM, 30.03 µM",-22.31%
Cc1noc(C)c1CN1C[C@H](OCC2CCN(C)CC2)[C@H]2COC[C@H]21.O=C(O)C(F)(F)F.O=C(O)C(F)(F)F,Percent Effect,"30.3 µM, […]",-21.15%
Cc1nc(COCC2CN(C(=O)N(C)C)Cc3nccn3C2)cs1.O=C(O)C(F)(F)F (configuration not stated),Percent Effect,"30.3 µM, […]",-49.05%
CCn1ncc2c1C(COC)CN(Cc1cccnc1)C2.O=C(O)C(F)(F)F.O=C(O)C(F)(F)F.O=C(O)C(F)(F)F (configuration not stated),Percent Effect,"30.3 µM, […]",-94.72%
COc1cc(N2CC[C@@H](O)[C@@H]2Cc2ccncc2)ncn1.O=C(O)C(F)(F)F,Percent Effect,"30 µM, 30.03 µM",35.07%
COc1ccc(F)c(-c2ncccc2NC(=O)C(C)C)c1,Percent Effect,"30 µM, 30.03 µM",20.56%
COc1cc(F)ccc1-c1ncccc1NC(=O)C(C)C,Percent Effect,"30 µM, 30.03 µM",52.34%
COc1ncccc1-c1ncccc1NC(=O)C(C)C,Percent Effect,"30 µM, 30.03 µM",34.88%
Cl.Nc1ncnc2nc(C3CCCCN3)ccc12 (configuration not stated),Percent Effect,"30.3 µM, […]",5.297%
COCCN1CCC(CN(CC2CCCO2)C(=O)CNC(C)=O)CC1 (configuration not stated),Percent Effect,"30 µM, 30.03 µM",3.281%
CCn1cc(CN2CCCN(C(=O)CCn3cc(C)cn3)CC2)cn1,Percent Effect,"30.3 µM, […]",-9.74%
same,Percent Effect,"10 mM, 10 mM as filed; unlikely as a test dose",-22.46%
CCCNC(=O)c1cc(-c2cnc(N3CCCC3)nc2)cn1C,Percent Effect,"30.3 µM, […]",-994.8%
CN(C)CCNC(=O)c1cc(-c2cnc(N3CCOCC3)nc2)cn1C.O=C(O)C(F)(F)F,Percent Effect,"30.3 µM, […]",-753.9%
CN(C)CCNC(=O)c1cc(-c2cnc(N3CCCC3)nc2)cn1C.O=C(O)C(F)(F)F,Percent Effect,"30 µM, 30.03 µM",97.37%
Cl.Cn1nc(C2CCCN(Cc3cc(F)ccc3F)C2)c2nccnc21 (configuration not stated),Percent Effect,"30.3 µM, […]",20.63%
CN1[C@@H](C(=O)NCC2CC2)C[C@H]2CN(Cc3ccsc3)C[C@H]21.O=C(O)C(F)(F)F.O=C(O)C(F)(F)F,Percent Effect,"30.3 µM, […]",-48.96%
Cn1nc(COCC2CC2)c2c1CN(CC1CC1)CC2.O=C(O)C(F)(F)F.O=C(O)C(F)(F)F,Percent Effect,"30.3 µM, […]",-59.62%
CSc1cccc(CN(C)C(=O)c2ccc(C3CCCNC3)cc2)c1 (configuration not stated),Percent Effect,"30 µM, 30.03 µM",45.3%
O=C(NCc1ccc2c(c1)OCO2)c1ccccc1C1CCNC1 (configuration not stated),Percent Effect,"30 µM, 30.03 µM",75.73%
O=C(NCc1ccc2c(c1)CCCO2)c1ccccc1C1CCNC1 (configuration not stated),Percent Effect,"30 µM, 30.03 µM",-18.86%
CC(C)Cc1cc(CNC(=O)c2ccccc2C2CCNC2)no1 (configuration not stated),Percent Effect,"30 µM, 30.03 µM",-25.71%
CN(Cc1ccc2c(c1)OCO2)C(=O)c1ccc(=O)n(C)c1,Percent Effect,"30.3 µM, […]",-33.31%
CN(Cc1ccc2c(c1)OCO2)C(=O)c1ccc(C2CCCNC2)cc1 (configuration not stated),Percent Effect,"30 µM, 30.03 µM",78.75%
CC(C)OCCCN(Cc1ccncc1)Cc1cccc(F)c1F.Cl,Percent Effect,"30.3 µM, […]",-30.88%
N#Cc1ccc(S(=O)(=O)NC(=O)c2csc(-c3ccco3)n2)cc1,Percent Effect,"30.3 µM, […]",2.361%
CCc1ccc(CN2C[C@@H](C)C3(CCN(CC(=O)N(C)C)C3=O)C2)o1.O=C(O)C(F)(F)F (some centres not stated),Percent Effect,"30.3 µM, […]",4.737%
CC(=O)N1N=C(c2cccs2)OC1C(=O)NCc1ccc(C)o1 (configuration not stated),Percent Effect,"30.3 µM, […]",9.707%
same,Percent Effect,"10 mM, 10 mM as filed; unlikely as a test dose",-41.55%
CC(=O)NCCN1CCC(c2cccs2)CC1,Percent Effect,"30 µM, 30.03 µM",-43.56%
O=C(NCCc1ccccc1)NCCN1CCC(c2cccs2)CC1,Percent Effect,"30 µM, 30.03 µM",47.79%
COc1ccc(CCC(=O)NCCN2CCC(c3cccs3)CC2)cc1,Percent Effect,"30 µM, 30.03 µM",100%
CC1CCCN(Cc2ccnc(-c3cccnc3)n2)C1.O=C(O)CC(O)(CC(=O)O)C(=O)O (configuration not stated),Percent Effect,"30.3 µM, […]",9.831%
O=C(CCN1C(=O)CCC1=O)Nc1cnn(-c2ccccc2Cl)c1,Percent Effect,"30 µM, 30.03 µM",-41.29%
CS(=O)(=O)NCCC(=O)Nc1cnn(-c2ccccc2Cl)c1,Percent Effect,"30.3 µM, […]",-13.82%
O=C(CCCNC(=O)C1CC1)Nc1cnn(-c2ccccc2Cl)c1,Percent Effect,"30 µM, 30.03 µM",60.12%
O=C(O)C(F)(F)F.O=C(O)C(F)(F)F.O=c1ccc2c(n1Cc1ccncc1)CCN(Cc1ccoc1)CC2,Percent Effect,"30 µM, 30.03 µM",-36.06%

# From ChEMBL document CHEMBL3988442, “University of Dundee, Small-Polar-MMV Screening Library” (2021)
